The values below come from ChEMBL document CHEMBL3433997, “St. Jude Leishmania screening dataset” (2016).

Common to all, as to format: functional
Test [1] addresses Solute carrier family 2, facilitated glucose transporter member 1 (Homo sapiens) (UniProt P11166). Description: ST_JUDE_LEISH: Cytotoxicity at 2uM final concentration against transgenic Leishmania Mexicana promastigotes LmGLUT1 that are glucose transport deficient and complemented with the human glucose transporter GLUT1. Activity is measured by DNA content using SYBR green in vitro.

In test [2] the target is Hexose transporter 1 (Plasmodium falciparum) (UniProt O97467). Description: ST_JUDE_LEISH: Cytotoxicity at 2uM final concentration against transgenic Leishmania Mexicana promastigotes LmPfHT that are glucose transport deficient and complemented with the Plasmodium falciparum hexose transporter. Activity is measured by DNA content using SYBR green in vitro.
The target of test [3] is Glucose transporter (Leishmania mexicana) (UniProt O61059). Kind of test: ST_JUDE_LEISH: Cytotoxicity at 2uM final concentration against transgenic Leishmania Mexicana promastigotes LmGT2 that are glucose transport deficient and complemented with the L. Mexicana glucose transporter 2. Activity is measured by DNA content using SYBR green in vitro.

Chain of Solute carrier family 2, facilitated glucose transporter member 1 (Homo sapiens) (P11166 whole entry): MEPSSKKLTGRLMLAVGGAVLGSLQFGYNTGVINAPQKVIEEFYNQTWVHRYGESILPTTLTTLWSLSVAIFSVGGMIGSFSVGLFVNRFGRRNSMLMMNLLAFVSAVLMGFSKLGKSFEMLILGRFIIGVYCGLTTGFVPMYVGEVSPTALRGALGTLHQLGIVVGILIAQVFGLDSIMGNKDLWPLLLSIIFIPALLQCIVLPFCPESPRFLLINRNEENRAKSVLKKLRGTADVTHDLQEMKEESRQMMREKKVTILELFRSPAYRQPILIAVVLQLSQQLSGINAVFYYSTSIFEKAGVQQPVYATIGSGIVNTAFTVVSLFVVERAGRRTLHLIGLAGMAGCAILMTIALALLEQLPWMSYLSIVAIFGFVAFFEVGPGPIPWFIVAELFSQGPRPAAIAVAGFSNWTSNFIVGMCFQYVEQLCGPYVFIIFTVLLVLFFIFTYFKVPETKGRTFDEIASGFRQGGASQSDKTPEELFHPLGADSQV

In general, inhibition refers to the relative decrease from the control value, in per cent. `CCCCN(Cc1cnccc1-c1ccc(Br)cc1)c1ccc(C(O)(C(F)(F)F)C(F)(F)F)cc1`: the results for the inhibition in test [1], in test [2] and in test [3] were 3.94%, 3.75% and 0%, respectively.
Take `CC(C)C[C@H]1c2[nH]c3ccc(Cl)cc3c2CCN1C(=O)CCc1ccccc1`: the inhibition in test [1] is 3.74%; in test [2], 2.53%; in test [3] it was -0.65%.
Regarding `C=CCn1ccc2c3c(N)nc(N)nc3ccc21`, the inhibition in test [1] came out at 66%; in test [2], 79.6%; in test [3], 44.1%.
Consider `CCOc1ccc(C(=O)Nc2cc3c(c(C(F)(F)F)c2)CCNC3)cc1Cl`, for which the inhibition in test [1] came to 7.38%; in test [2], 4.16%; in test [3], 5.38%.
Turning to `CNS(=O)(=O)CCNCc1ccc(-c2ccc3ncnc(Nc4ccc(OCc5ccccc5)cc4)c3c2)o1`, the inhibition in test [1] was determined as 6.09%; in test [2], 6.17%; in test [3], 3.83%.
With `OC(CNCc1cccc(Oc2ccc(Cl)cc2)c1)c1cc(C(F)(F)F)cc(C(F)(F)F)c1` (stereo unspecified), the values for the inhibition in test [1], in test [2] and in test [3] were 0.85%, -0.5% and -2.95%, respectively.
As to `CCOc1ccccc1CNc1nccc(NCc2ccc(Cl)cc2Cl)n1`, the inhibition came out at 31.3% in test [1], 21.2% in test [2] and 9.92% in test [3].
Turning to `Cc1[nH]c(C)c(-c2ccc(-c3ccc4c(c3)OCO4)nc2)c(=O)c1Br`, the inhibition amounted to 0.29% in test [1], 1.09% in test [2] and 0.07% in test [3].
Turning to `O=C(Nc1cccc(C(F)(F)F)c1)N1CCOC(CCN2CCC(c3ccccc3)CC2)(c2ccc(Cl)c(Cl)c2)C1` (stereo unspecified), the inhibition in test [1] stood at 1.69%; in test [2], 1.44%; in test [3], 0.72%.
On to `CCOc1cc(CC)ccc1C1CCN(CCN2CCC(CNC(=O)c3ccc(-c4ccc(C#N)cc4)cc3)CC2)CC1`, for which the inhibition in test [1] was 16.2%; in test [2], 13%; in test [3], 13.1%.
For the compound `Fc1ccc(Nc2nnc(CNC3CCN(Cc4ccc(Cl)c(Cl)c4)CC3)[nH]2)cc1`, the inhibition in test [1] is 2.85%; in test [2], 0.21%; in test [3], -0.83%.
As for `CCOc1cc2c(cc1OCC)C(c1cc(OC)c(O)cc1Cl)NCC2` (stereo unspecified), the inhibition amounted to 2.01% in test [1], 0.45% in test [2] and 2.79% in test [3].
